In PubChem BioAssay AID1347145 (National Center for Advancing Translational Sciences (NCATS), 2019):
Records with an inconclusive call do not appear. Values without a mark were called inactive. Calls follow the shape of the dose curve; as a rule, active = well fitted inhibition curve with a large enough effect; inconclusive = small, poorly fitted or top-dose-only effect; inactive = no such curve, though single readings can be large or run the other way.

Molecular target: N-terminal Xaa-Pro-Lys N-methyltransferase 1 (Homo sapiens) (UniProt Q9BV86)
Test: qHTS Assay for Inhibitors of N-terminal methyltransferase 1 (NTMT1): MTaseGlo Assay Confirmatory Screen, Round 1
Details: Recombinant NTMT1, MTase-Glo SAH luminescence; series mostly up to 57.1 µM; activity change, negative = inhibition: at the top concentration
Text: Assay Submitter (PI): Rong Huang Ph.D, Purdue University, West Lafayette, IN 47907 The N-terminal methytransferase 1 is the first methyltransferase that methylates protein alpha-N-amines and plays an important role in regulating cell mitosis, chromatin interactions and DNA repair. It is observed to be over-expressed in various cancer patient tissues like malignant melanoma and colorectal cancer tissues. Knockdown of NTMT1 in cancer cells causes cell mitotic defects and enhances sensitivity to DNA damaging chemotherapeutics. […] These critical cellular processes in which NTMT1 is implicated, coupled with emerging links to cellular dysfunction, strengthen the inference that NTMT1 is a compelling novel anticancer target. Progress have been made in understanding the molecular properties of NTMT1 and the biological consequences of protein alpha-N-terminal methylation, but there are no specific small molecule probes available for NTMT1 to fully characterize its MTase activity. To address this unmet need, a panel of assay is created and established to enable quantitative high-throughput screening (qHTS) for novel, potent, and selective small molecule NTMT1 inhibitors. Two orthogonal qHTS that use different reagents (ThioGlo vs. MTaseGlo) are developed for primary robotic screening against the NCATS chemical library of more than 400,000 small molecules. Identified inhibitors are reacquired, validated, and further characterized. MTaseGlo Assay is a luminescence screen that measure the activity of methyltransferases based on the reaction product S-adenosyl homocysteine (SAH). The substrate SAM is converted to SAH upon enzyme activation. MTase-Glo reagent and detection solution convert SAH to ATP and measure the light from the luciferase reaction. […] Early Translation Branch (ETB) National Center for Advancing Translational Sciences (NCATS) National Institute of Health (NIH)
Materials: NTMT1 enzyme, substrate SPKRIA, control peptide RCC1-6 is provided by the Huang laboratory. MTaseGlo Assay: In brief, 3 µL of enzyme mixture (final concentrations of 125 nM and 100 µM for NTMT1 and SAM, respectively) into all wells of a 1,536-well solid-bottom white plate (Greiner Bio One, Monroe, NC). 23 nL of DMSO or Ac-RCC1-10 (final concentration range 234 nM to 143 microM) was transferred via Wako Pin-tool (Wako Automation, Richmond, VA) and incubated (RT) for ~15 minutes. Next, 1 µL of substrate (final concentration 1 µM) or buffer was dispensed, and the reaction proceeded for 30 minutes (RT, protected from light) followed by a 1 microL addition of [5X] MTase-Glo Reagent(R). Samples were incubated (RT, protected from light) for 30 minutes to allow for SAH to be converted to ADP, followed by a 5 microL addition of [1X] MTase-Glo Detection Solution(R) to allow for ADP to be converted to ATP, which was then detected with a luciferase reaction. Samples were centrifuged for 15 seconds at 1,000 RPM's, followed by a RT incubation for 30 minutes. Plates were then read using Luminescence optics on a ViewLux detector. Data were normalized to no-enzyme (0% activity) and no-inhibitor (DMSO; 100%) controls, and the resulting percent inhibition data were fitted to a 4-parameter Hill equation using Graphpad Prism.

N-terminal Xaa-Pro-Lys N-methyltransferase 1 (Homo sapiens), sequence (Q9BV86 whole entry, looked up): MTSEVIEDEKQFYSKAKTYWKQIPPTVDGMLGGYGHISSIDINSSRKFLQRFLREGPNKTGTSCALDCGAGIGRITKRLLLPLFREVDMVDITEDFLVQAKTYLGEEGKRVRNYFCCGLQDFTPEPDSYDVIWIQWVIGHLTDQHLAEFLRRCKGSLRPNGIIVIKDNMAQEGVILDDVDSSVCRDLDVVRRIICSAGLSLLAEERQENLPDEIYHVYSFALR

Point of comparison: `Nc1ncnc2c1ncn2[C@@H]1O[C@@H]2CO[P@](=O)(S)O[C@H]2[C@H]1O`, “activity change, negative = inhibition” value -6.04%. Against it:
- Nc1ncnc2c1ncn2[C@@H]1O[C@H](COP(=O)(O)CP(=O)(O)O)[C@@H](O)[C@H]1O — higher, 4.38%
- Nc1ncnc2c1ncn2[C@@H]1O[C@@H]2COP(O)(=S)O[C@H]2[C@H]1O (stereo partly drawn) — higher, 2.01%
- Nc1ncnc2c1nc(Sc1ccc(Cl)cc1)n2[C@@H]1O[C@@H]2COP(O)(=S)O[C@H]2[C@H]1O (stereo partly drawn) — higher, 11.2%
- CCNC(=O)[C@H]1O[C@@H](n2cnc3c(N)ncnc32)[C@H](O)C1O (stereo partly drawn) — higher, -1.75%
- CCN(CC)c1ncnc2c1ncn2[C@@H]1O[C@H](COP(=O)(O)OP(=O)(O)C(Br)(Br)P(=O)(O)O)[C@@H](O)[C@H]1O — higher, 6%
- Nc1ncnc2c1ncn2[C@@H]1O[C@H](COP(=O)(O)OP(=O)(O)OP(=O)(O)O)[C@H]2OC3(O[C@H]21)C([N+](=O)[O-])=CC(=[N+]([O-])[O-])C=C3[N+](=O)[O-] (stereo partly drawn) — higher, 481%
- COc1cc2nc(N3CCCN(C)CC3)nc(N(C)C3CCN(C)CC3)c2cc1OC — lower, -10.2%
